Source: the supplement of paper PMC6555819

What was measured:
Test in all cases: PBM binding z-score (relative to random genomic background probes); higher = stronger binding; sequences stand for … in GC…GCGATTGACAGCGTAGAATGAAGG
[1] = system: RARb homodimer (NR concentration 270 nM)
How it was run: (§1)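 Ligand-free nuclear receptor dimers were bound for 1 h to custom Agilent 4×180K protein-binding microarrays. Detection used antibodies against each partner (one per run). Binding z-scores rest on regression-normalized fluorescence, with random background probes as the reference.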

[2] = system: RARg:RXRa (NR concentration 270 nM, RXRa partner concentration 90 nM)
How it was run: as §1

[3] = system: RARg homodimer (NR concentration 270 nM)
How it was run: as §1

[4] = system: RXRa DBDmut IVT, anti-RXR (DBD mutation: RXRa K156A/R161A, NR concentration 90 nM)
How it was run: as §1

[5] = system: RXRa homodimer (NR concentration 180 nM)
How it was run: as §1

[6] = system: THRa:RXRa (NR concentration 90 nM, RXRa partner concentration 90 nM)
How it was run: as §1

[7] = system: THRa homodimer (NR concentration 90 nM)
How it was run: as §1

[8] = system: VDR homodimer (NR concentration 270 nM)
How it was run: as §1

Work on GCTAGCAGGCCATTTGGGTCACTCAATGACGGGC yielded a PBM binding z-score [1] of 2, a PBM binding z-score [2] of 1.11 and a PBM binding z-score [3] of 1.55. It also gave a PBM binding z-score [4] of 0.0537, a PBM binding z-score [5] of 0.821 and a PBM binding z-score [6] of 1.94. For the same sequence, the PBM binding z-score [7] was 0.534 and the PBM binding z-score [8] was 0.524.

CGAACTAGGTCATTGATAGGACAGTGAATAGTAA was tested, and the PBM binding z-score [1] was 2.83, the PBM binding z-score [2] was 4.58 and the PBM binding z-score [3] was 4.22. The PBM binding z-score [4] was 2.29, the PBM binding z-score [5] was 2.34 and the PBM binding z-score [6] was 2.61. For the same sequence, the PBM binding z-score [7] was 0.97 and the PBM binding z-score [8] was 1.35.

In the case of TCATATAGTTAAAGGTGAAAGTCGAACGATATGA, the PBM binding z-score [1] is reported as 1.34, the PBM binding z-score [2] is reported as 1.47 and the PBM binding z-score [3] is reported as 1.18. The PBM binding z-score [4] was 0.551, the PBM binding z-score [5] was 2.08 and the PBM binding z-score [6] was 1.23. It also gave a PBM binding z-score [7] of -0.586 and a PBM binding z-score [8] of -0.0826.

For CCTATTAGTTGACCATAAGGGCAACAGAAGCTCG, the PBM binding z-score [1] was 1.77, the PBM binding z-score [2] was 1.46 and the PBM binding z-score [3] was 1.16. The PBM binding z-score [4] was 0.685, the PBM binding z-score [5] was 0.825 and the PBM binding z-score [6] was 1.76. The PBM binding z-score [7] was 1.15 and the PBM binding z-score [8] was 0.832.

CCTAGTTAGTCAGGAGGTCACACACCGGATATGA was tested, and the PBM binding z-score [1] was 4.28, the PBM binding z-score [2] was 4.25 and the PBM binding z-score [3] was 3.72. For the same sequence, the PBM binding z-score [4] was 1.38, the PBM binding z-score [5] was 4.86 and the PBM binding z-score [6] was 3.74. For the same sequence, the PBM binding z-score [7] was 2.73 and the PBM binding z-score [8] was 3.01.

For TCTCGGAGGACACGAAGATCAGAGCTTTCCAGAG, the PBM binding z-score [1] was 0.193, the PBM binding z-score [2] was 0.499 and the PBM binding z-score [3] was 1.05. For the same sequence, the PBM binding z-score [4] was 0.0261, the PBM binding z-score [5] was 0.273 and the PBM binding z-score [6] was 1.1. For the same sequence, the PBM binding z-score [7] was 0.242 and the PBM binding z-score [8] was -0.899.

GCGACTGCGGCATCAGCAGGTTACCATAACTTAA was tested, and the PBM binding z-score [1] was 0.0981, the PBM binding z-score [2] was -0.378 and the PBM binding z-score [3] was -0.604. It also gave a PBM binding z-score [4] of -0.332, a PBM binding z-score [5] of 0.0443 and a PBM binding z-score [6] of 0.0329. The PBM binding z-score [7] was 0.0125 and the PBM binding z-score [8] was -0.566.
